SMILES strings stand for the structures. Out of some 310,000 compounds screened, about 14,000 (4.5%) showed an effect of 50% or more. Effects have a minus sign here. For the sample, strong results were picked, then their nearest neighbours and some compounds at random.
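Note: peak tail current of the secondary pulse compared with the same well before compound.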

This experiment deals with human ether-à-go-go-related gene (hERG) potassium channel (human, UniProt Q12809). Kind of experiment: primary screen, population patch clamp on CHO cells stably expressing hERG; higher = less effect of the substance.
Sequence of human ether-à-go-go-related gene (hERG) potassium channel (Q12809 whole entry, looked up): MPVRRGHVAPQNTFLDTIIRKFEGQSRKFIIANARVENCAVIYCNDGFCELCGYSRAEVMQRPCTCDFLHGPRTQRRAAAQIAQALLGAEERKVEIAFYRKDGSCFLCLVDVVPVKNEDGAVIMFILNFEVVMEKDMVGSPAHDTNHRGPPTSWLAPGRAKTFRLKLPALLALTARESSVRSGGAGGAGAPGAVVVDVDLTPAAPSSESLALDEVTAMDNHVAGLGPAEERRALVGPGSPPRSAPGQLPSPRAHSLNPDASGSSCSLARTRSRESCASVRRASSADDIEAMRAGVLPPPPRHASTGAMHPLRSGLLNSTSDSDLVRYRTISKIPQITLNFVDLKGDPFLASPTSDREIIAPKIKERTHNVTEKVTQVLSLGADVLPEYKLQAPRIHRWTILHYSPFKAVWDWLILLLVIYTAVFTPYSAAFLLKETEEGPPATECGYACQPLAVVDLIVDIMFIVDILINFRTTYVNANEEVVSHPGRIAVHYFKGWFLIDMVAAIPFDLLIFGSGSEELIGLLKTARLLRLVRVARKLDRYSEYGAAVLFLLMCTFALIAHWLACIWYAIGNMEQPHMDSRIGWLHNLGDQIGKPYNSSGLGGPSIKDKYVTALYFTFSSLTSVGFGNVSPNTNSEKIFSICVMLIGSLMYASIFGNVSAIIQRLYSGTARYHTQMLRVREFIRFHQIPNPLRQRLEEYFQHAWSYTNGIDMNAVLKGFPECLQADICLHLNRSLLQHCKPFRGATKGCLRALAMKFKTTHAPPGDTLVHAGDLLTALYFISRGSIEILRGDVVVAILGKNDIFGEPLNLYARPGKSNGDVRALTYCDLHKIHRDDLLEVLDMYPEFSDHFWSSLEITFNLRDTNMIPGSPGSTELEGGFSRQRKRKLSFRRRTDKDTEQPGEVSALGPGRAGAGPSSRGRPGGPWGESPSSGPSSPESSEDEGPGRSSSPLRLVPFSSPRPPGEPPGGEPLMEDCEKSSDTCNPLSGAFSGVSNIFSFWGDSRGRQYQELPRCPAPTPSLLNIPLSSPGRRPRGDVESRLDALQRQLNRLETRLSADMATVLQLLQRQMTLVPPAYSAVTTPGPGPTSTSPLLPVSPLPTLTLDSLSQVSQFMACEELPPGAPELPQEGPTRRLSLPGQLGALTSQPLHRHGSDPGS
Regarding `COc1cc([N+](=O)[O-])ccc1NC(=O)Nc1nc2c(s1)CCCC2`, the “hERG current change (%, negative = inhibition) at 10uM” value is reported as 11.7%.
In the case of `COc1ccc(OC)c(S(=O)(=O)N2CCN(Cc3ccccc3)CC2)c1`, the “hERG current change (%, negative = inhibition) at 10uM” value is recorded as 2.05%.
Take `CCN(CC(=O)Nc1cc(OC)ccc1OC)Cc1nc2ccccc2c(=O)[nH]1`: the “hERG current change (%, negative = inhibition) at 10uM” value is -8.33%.
On to `Cc1cc2c3c(c1C)C(=O)C(=O)N3C(C)(C)CC2C` (stereo not shown), for which the “hERG current change (%, negative = inhibition) at 10uM” value is listed as 6.5%.
Next, `CN(C)CCNC(=O)c1cc2sc3ccccc3c2s1.Cl`: -31.5%; `O=C1C(Cl)=C(N2CCOCC2)C(=O)N1c1ccccc1F`: 20.3%.
For the molecule `O=C(c1cc(C2CC2)nn1-c1ccccc1)N1CCN(Cc2ccc(Cl)cc2)CC1`, the “hERG current change (%, negative = inhibition) at 10uM” value stood at -32.1%.
Turning to `Br.COc1ccccc1OCC(=O)NN1Cc2ccccc2C1=N`, the “hERG current change (%, negative = inhibition) at 10uM” value is given as 1.99%.
Turning to `O=C(CN1CCCCC1)N/N=C/c1ccccc1OCc1ccccc1`, the “hERG current change (%, negative = inhibition) at 10uM” value is -30.2%.
In the case of `COc1cccc2c(N/N=C/c3ccccc3)cc(C)nc12`, the “hERG current change (%, negative = inhibition) at 10uM” value was -9.04%.
`Cc1ccc(S(=O)(=O)N(CC(=O)NCc2cccnc2)c2ccc(F)cc2)cc1`: the “hERG current change (%, negative = inhibition) at 10uM” value is reported as -61.2%.
`Cc1ccccc1NC(=O)c1ccccc1NC(=O)c1ccccc1F`: the “hERG current change (%, negative = inhibition) at 10uM” value is recorded as 11.3%.
On to `O=C(O)Cn1ccnc1`, for which the “hERG current change (%, negative = inhibition) at 10uM” value was 4.81%.
`CC(C)OP(=O)(OC(C)C)C(NC(=O)c1ccccc1Br)C(N)=O` (stereo not shown): the “hERG current change (%, negative = inhibition) at 10uM” value is 3.63%.
As to `CCCn1c(N)[n+](CC(=O)c2ccco2)c2ccccc21.[Br-]`, the “hERG current change (%, negative = inhibition) at 10uM” value worked out at -11.1%.
As to `CC(=O)N1CCN(S(=O)(=O)c2cccc(C(=O)Nc3nccs3)c2)CC1`, the “hERG current change (%, negative = inhibition) at 10uM” value was 3.42%.
Consider `Cc1nonc1OCCNCCNc1ccccc1[N+](=O)[O-]`, for which the “hERG current change (%, negative = inhibition) at 10uM” value is -23.4%.
For the molecule `Cl.Nc1c2c(nc3ccccc13)CCCC2.O`, the “hERG current change (%, negative = inhibition) at 10uM” value was -42.3%.
`CCOC(=O)C1CCN(S(=O)(=O)c2cccc(-c3cn4ccccc4n3)c2)CC1`: the “hERG current change (%, negative = inhibition) at 10uM” value is recorded as -60.4%.
Turning to `CC(=O)Cn1c(CN2CCN(C(=O)c3ccco3)CC2)nc2c1c(=O)n(C)c(=O)n2C`, the “hERG current change (%, negative = inhibition) at 10uM” value is 16%.
On to `Fc1cccc(F)c1CN1CCN(c2ncccn2)CC1`, for which the “hERG current change (%, negative = inhibition) at 10uM” value amounted to 15.5%.
With `COC(=O)C1CCN(CCCOc2ccc(CN3CCN(c4ccc([N+](=O)[O-])cc4)CC3)cc2)CC1`, the “hERG current change (%, negative = inhibition) at 10uM” value is recorded as -74.3%.
For the molecule `Cc1ccccc1NC(=O)Cc1nc(COC(=O)c2cccc(O)c2)cs1`, the “hERG current change (%, negative = inhibition) at 10uM” value is reported as -17.7%.
Next, `CCC(=O)N1CCc2cc(S(=O)(=O)N3CCCCCC3)ccc21`: 12.6%.
Turning to `Cc1cc(C(=O)N/N=C2/CC(C)CC(C)(C)C2)c(C)o1` (stereo not shown), the “hERG current change (%, negative = inhibition) at 10uM” value worked out at -8.27%.
The figure for `CC(C)(C)C(=O)COC(=O)c1cc(-c2ccncc2)nc2ccccc12` is -8.43%.
On to `Br.CCCCCCCCCCCCn1ccc(=N)cc1`, for which the “hERG current change (%, negative = inhibition) at 10uM” value is recorded as -60.2%.
Turning to `CCC(Cc1ccccc1)NC(=O)CCc1ccccc1` (stereo not shown), the “hERG current change (%, negative = inhibition) at 10uM” value is listed as 13.5%.
Next, `CN1CCc2c(sc(NC(=O)C3CCN(S(=O)(=O)c4cccs4)CC3)c2C(N)=O)C1.Cl`: -30.8%; `COC(=O)c1ccc(NC(=O)c2c(C(=O)Nc3ccccc3)sc3nc(C)cc(=O)n23)cc1`: 15.3%.
As to `N#CCCSCc1ccc(OCC(=O)O)cc1`, the “hERG current change (%, negative = inhibition) at 10uM” value is -1.48%.
`CCCN(CCC)CCN1C(=O)C2C(C(=O)Nc3ccc(C)cc3)C3C=CC2(O3)C1C(=O)NC1CCCCC1` (stereo not shown): the “hERG current change (%, negative = inhibition) at 10uM” value is recorded as -30.2%.
Next, `O=C(N/N=C/c1cc([N+](=O)[O-])ccc1O)c1cccc(N2CCCC2=O)c1`: 3.22%; `COc1ccc(/C=N/NC(=O)CC(=O)NC2CCCCC2)cc1`: 5.89%.
As to `CCOC(=O)c1sc(N(Cc2ccccc2)C(=O)CN2C(=O)CN(C)C2=O)nc1C`, the “hERG current change (%, negative = inhibition) at 10uM” value is -59%.
Take `O=C(c1ccco1)N1CCN(C(=O)c2ccccc2OCc2ccc(Cl)cc2)CC1`: the “hERG current change (%, negative = inhibition) at 10uM” value was -75.9%.
Consider `O=c1nc(SCc2cccc(C(F)(F)F)c2)nc2ccccn12`, for which the “hERG current change (%, negative = inhibition) at 10uM” value is on record as -37%.
`CC(C)CCn1c(=O)c2ccccc2n2c(CN3C(=O)NC4(CCC(C)CC4)C3=O)nnc12` (stereo not shown): the “hERG current change (%, negative = inhibition) at 10uM” value is recorded as -72.1%.
In the case of `O=C(NC(=S)NNC(=O)[C@H]1C[C@@H]1c1ccccc1)c1ccc(F)cc1`, the “hERG current change (%, negative = inhibition) at 10uM” value worked out at 3.86%.
For `CCN(Cc1nc2ccccc2c(=O)[nH]1)Cc1cc(=O)oc2cc(OC)ccc12`, the “hERG current change (%, negative = inhibition) at 10uM” value was -51.1%.
Turning to `O=C(CCCOc1ccc(Br)cc1)NCCc1ccc(OC(F)F)cc1`, the “hERG current change (%, negative = inhibition) at 10uM” value was -67.7%.
For the molecule `CCN(CC(=O)Nc1ccc2c(c1)OCCO2)C(=O)/C=C/c1cccc(Br)c1`, the “hERG current change (%, negative = inhibition) at 10uM” value was -28.7%.
Consider `Cc1ccc(NC(=O)Cc2n[nH]c(=O)c3ccccc23)cc1S(=O)(=O)N1CCCCCC1`, for which the “hERG current change (%, negative = inhibition) at 10uM” value is given as -51.5%.
Next, `O=C1c2ccc([N+](=O)[O-])cc2C(=O)N1c1ccc([N+](=O)[O-])cn1`: 14.5%; `O=C(NCCN1CCOCC1)c1ccc(CS(=O)(=O)c2ccc(Cl)cc2)o1`: -4.24%; `Cn1c(=O)n(CCCO)c(=O)c2c1nc1n2CCCN1Cc1ccccc1`: -9.65%.

The record behind these values is PMC4336329 (PLoS ONE, 2015).
